Most compounds without a hit are left out; they make up all but 2.3% or so of the library.
CHRM1 agonist: activates human CHRM1 receptor | activation, % at 3 µM | CHO-K1 hM1, Fluo-8 calcium fluorescence, agonist mode; 0% DMSO, 100% acetylcholine EC100 | AID 588814 | 360,000 tested, 0.33% active | P11229;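 active = activation above the run's mean compound activation plus 3 SD, cut at about 16% in these data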;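 also: peak over basal fluorescence ratio within a 140 s kinetic read after compound addition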
Target sequence (P11229 whole entry, looked up): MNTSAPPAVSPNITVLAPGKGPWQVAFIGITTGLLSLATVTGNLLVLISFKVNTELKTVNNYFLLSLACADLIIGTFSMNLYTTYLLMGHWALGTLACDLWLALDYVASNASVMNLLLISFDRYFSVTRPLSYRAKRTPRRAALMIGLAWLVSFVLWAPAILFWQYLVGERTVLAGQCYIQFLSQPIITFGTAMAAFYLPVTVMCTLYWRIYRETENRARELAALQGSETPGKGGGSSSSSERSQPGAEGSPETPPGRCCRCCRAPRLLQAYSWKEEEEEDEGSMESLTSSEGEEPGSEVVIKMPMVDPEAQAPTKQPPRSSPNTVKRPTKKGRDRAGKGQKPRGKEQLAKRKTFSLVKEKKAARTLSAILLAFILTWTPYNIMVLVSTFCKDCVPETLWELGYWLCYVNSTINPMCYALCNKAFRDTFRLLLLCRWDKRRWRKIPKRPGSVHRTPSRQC
CHRM1 antagonist: human CHRM1 antagonism; 360,000 tested, 1.3% active; P11229; AID 588852; inhibition, % at 3 µM; CHO-K1 hM1, Fluo-8 calcium fluorescence, ACh EC80 antagonist;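 active = percent inhibition above its own plate's cutoff, namely the mean of that plate's compound wells plus 3 SD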;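 also: peak over basal fluorescence ratio during 140 s after agonist addition; 0% = ACh EC80 plus DMSO and 100% = DMSO alone without agonist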
CHO-K1 Ca ag: nonselective activator or artifact in parental CHO-K1 cells. activation, % at 3 µM. Fluo-8 calcium fluorescence; scaled to maximal ATP response, vehicle zero. 360,000 tested, 0.48% active; in the data active = activation above about 15%;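 also: untransfected CHO-K1 host cells lacking M1 receptor as counterscreen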
CHO-K1 Ca PAM: nonselective activator or artifact in parental CHO-K1 calcium assay; ATP EC20, Fluo-8 calcium fluorescence; 0% at ATP EC20, 100% at ATP max; AID 602247; activation, % at 3 µM; 360,000 tested, 0.02% active;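 active = activation above the run cutoff, the mean activation of all test compounds plus 3 SD, cut at about 40% in these data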;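 also: peak over basal fluorescence ratio in a 140 s read after ATP addition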
CHO-K1 Ca antag: M1 antagonist counterscreen hit in parental CHO-K1 cells. ATP-induced calcium, Fluo-8 fluorescence. inhibition, % at 3 µM. 360,000 tested, 0.6% active;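 active = inhibition above a per-plate cutoff, the plate's mean sample inhibition plus 3 SD, cut at about 24% in these data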;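 also: 0% = DMSO plus EC80 ATP and 100% = DMSO alone without ATP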
CHRM1 PAM: human CHRM1 positive allosteric modulation | activation, % at 3 µM | 360,000 tested, 0.088% active | CHO-K1 hM1, Fluo-8 calcium fluorescence, ACh EC20; 0% = ACh EC20, 100% = maximal ACh | P11229; in the data active = activation above about 19%, passing the limit was not always enough
Active calls of the source: *.

SMILES	CHRM1 agonist	CHRM1 antagonist	CHO-K1 Ca ag	CHO-K1 Ca PAM	CHO-K1 Ca antag	CHRM1 PAM
Cc1ccccc1OCC(=O)Nc1ccccc1NC(=O)c1ccco1	-5	1	4	7	-12	1
O=C1NC(Cc2ccc(O)cc2)c2nc3cc(F)c(F)cc3c(=O)n2-c2cc3ccccc3cc21 (stereo unspecified)	-3	25	1	-10	35*	-16
O=C(Nc1ccc(Cl)cc1)c1cc2c(cc1O)[nH]c1ccccc12	3	25	16*	-15	29*	-6
CCC(C)(C)NS(=O)(=O)c1cc(CN2C(=O)c3cccnc3C2=O)ccc1OC	0	-6	0	9	-2	15
CC1CCCCC1NCC#CCOc1ccc(Cl)cc1 (stereo unspecified)	-6	63*	2	18	-12	-23
COc1ccccc1/C=C/CN1CCCC(CCC(=O)NCc2ccc(F)c(F)c2)C1 (stereo unspecified)	-14	2	1	17	-8	-20
O=C(Cc1cccs1)Nc1cccc(C(=O)Nc2ccc(C(=O)O)cc2)c1	-5	-4	3	18	-5	7
Cc1ccc(NC(=O)N2CCN(C/C=C/c3ccccc3)CC2)cc1	-10	-10	0	11	0	6
COc1ccc(N(Cc2ccccc2)C(=O)CSc2nnc(Cn3nnc4ccccc43)o2)cc1	6	-24	0	0	18	14
COc1cc(SC)ccc1C(=O)OCC(=O)N1CC(=O)Nc2ccccc21	-1	0	0	-25	13	-3
Nc1nc(Nc2ccccc2F)sc1C(=O)c1ccccc1	17*	-3	10	13	-21	11
COC(=O)C(C(=O)OC)C(C[N+](=O)[O-])c1ccc(O)c(OC)c1 (stereo unspecified)	-3	2	0	-4	5	-2
CCN(Cc1ccccc1)C(=O)CN1C(=O)COc2ccc(S(=O)(=O)N3CCCCCC3)cc21	-2	13	2	9	-2	-7
CC1CC(C)CN(CCCNC(=O)C2CCCN(c3ncnc4c3nc3n4CCCCC3)C2)C1 (stereo unspecified)	-12	29*	0	-6	2	-19
COc1cccc(CNC(=O)Cn2c(=O)n(CCC(=O)N3CCCCC3)c(=O)c3sccc32)c1	-2	4	0	-2	-3	-2
Cc1ccc(CN2C(=O)CSc3ccc(C(=O)NCCN4CCOCC4)cc32)cc1	-5	-8	0	-1	3	5
CCCCCc1ccnc(CC(=O)c2ccc(OC)cc2)c1	-9	19	0	-13	-13	-11
Cc1ccc(C)c(S(=O)(=O)N2CCN(C(=O)c3n[nH]c(=O)c4ccccc34)CC2)c1	-2	-3	1	11	-3	4
CSc1ccc(CN2CCC(Cc3ccccc3)CC2)cc1	-9	50*	2	24	-7	-29
COc1c(S(=O)(=O)NCCCn2ccnc2)ccc(Cl)c1Cl	-6	-9	1	3	4	0
Cc1cc(N2CCCCC2)nc(NCc2ccccc2)n1	21*	16	20*	0	13	-24
C[N+](C)(C)CCCCCCC(=O)/C=N/O	36*	5	0	-8	21	-11
CCCCN1C(=O)/C(=C/C=C2\SCCN2C)SC1=S	12	24	16*	2	17	-15
Nn1cnc2c(ncn2C2OC(CO)C(O)C2O)c1=O (stereo unspecified)	-2	-3	0	20	-8	0
Cc1ccccc1OCCn1cc(C(=O)C(=O)N2CCOCC2)c2ccccc21	-5	13	23*	13	-9	-5
SMILES	CHRM1 agonist	CHRM1 antagonist	CHO-K1 Ca ag	CHO-K1 Ca PAM	CHO-K1 Ca antag	CHRM1 PAM
O=C(NC(Nc1nc2ccc([N+](=O)[O-])cc2s1)(C(F)(F)F)C(F)(F)F)c1cccnc1	5	23	9	13	24*	-5
C=CC(=O)Nc1ccc(CN2C(=O)N(c3c(Cl)c(OC)cc(OC)c3Cl)Cc3cnc(NCCCCN(CC)CC)nc32)cc1	-11	39*	0	-6	-4	-30
O=C(NCC1CCN(S(=O)(=O)c2ccccc2)CC1)Nc1ccccc1	-2	-2	6	16	-9	1
CCN(CC)c1ccc(C(=C2C=CC(=[N+](CC)CC)C=C2)c2ccc(N(CC)CC)cc2)cc1	2	46*	9	11	23	-7
CCc1nn(CC(=O)NCCCN2CCc3ccccc3C2)c(=O)c2cc3sccc3n12	-14	44*	0	14	-10	-33
O=C(NNC(=O)c1ccccc1Br)c1cnccn1	-3	1	0	19	-18	1
CCCNC(=O)C1(C)CCCN(C(=O)c2cccc(C(F)(F)F)c2)C1 (stereo unspecified)	-1	-9	0	-3	-3	6
Cc1nn(CC(=O)NCCc2ccco2)c(=O)c2nn(-c3ccccc3)c(C)c12	-4	-6	0	14	-10	5
S=c1[nH]nc(CCc2ccccc2)n1Cc1ccccc1	-6	25	1	18	-7	-19
S=C(Nc1ccc(Cl)c(Cl)c1)NC1CCN(Cc2ccccc2)CC1	17*	6	12	14	24*	11
O=C(c1cccc(C(F)(F)F)c1)C1CCCN(Cc2cccn2-c2ccccn2)C1 (stereo unspecified)	-14	35*	2	5	0	-36
Cc1ccc(S(=O)(=O)N2CCNC(=O)CC2)cc1	-5	-5	23*	7	-4	10
O=C(Cc1nc(-c2ccc([N+](=O)[O-])cc2)cs1)Nc1ccccc1	18*	-4	8	19	-7	7
CC(=O)c1ccc(N2CCN(C(=O)c3cccs3)CC2)c(F)c1	-2	-18	6	12	-7	11
O=C(Nn1c(COc2ccccc2)nc2ccccc2c1=O)C(Cl)(Cl)Cl	0	-13	1	9	-12	10
O=C1NC(=S)SC1=Cc1ccccc1Cl	0	0	8	0	-18	-2
c1ccc(COc2ccc(CNCc3cccs3)cc2)cc1	-5	41*	12	22	-7	-23
CC1CCCCC1NC(=O)CSc1nnc(-c2ccco2)n1N (stereo unspecified)	-1	-11	0	-2	2	-2
C=CCNc1nc(Nc2ccc(OC)c(OC)c2)c2sc(-c3ccccc3)cc2n1	-7	-3	1	9	-11	-8
CC1=C(C)CC(C(=O)NC2CCCC2)C(C(=O)O)C1 (stereo unspecified)	0	-7	1	15	-5	10
Cc1noc(C)c1CSc1nc2sc(C)c(C)c2c(=O)n1C1CCCC1	-1	-11	0	15	-4	11

From PubChem BioAssay
